Screening data deposited in PubChem by National Center for Advancing Translational Sciences (NCATS).
FLuc counter = firefly luciferase modulation, counter-screen for miR-21 project; P08659; purified FLuc, Km substrates, luminescence inhibition; Potency, µM (doses to about 57.5 µM), for the others: at the top dose activity change, negative = inhibition, actives largely listed as inhibitors; hit rate 6.9% among 360,000; AID 588342;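 note: plate controls were vehicle for no effect and reference inhibitor for full effect; nearly all actives have a fitted effect of over 55% in size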
Target sequence (P08659 whole entry, looked up): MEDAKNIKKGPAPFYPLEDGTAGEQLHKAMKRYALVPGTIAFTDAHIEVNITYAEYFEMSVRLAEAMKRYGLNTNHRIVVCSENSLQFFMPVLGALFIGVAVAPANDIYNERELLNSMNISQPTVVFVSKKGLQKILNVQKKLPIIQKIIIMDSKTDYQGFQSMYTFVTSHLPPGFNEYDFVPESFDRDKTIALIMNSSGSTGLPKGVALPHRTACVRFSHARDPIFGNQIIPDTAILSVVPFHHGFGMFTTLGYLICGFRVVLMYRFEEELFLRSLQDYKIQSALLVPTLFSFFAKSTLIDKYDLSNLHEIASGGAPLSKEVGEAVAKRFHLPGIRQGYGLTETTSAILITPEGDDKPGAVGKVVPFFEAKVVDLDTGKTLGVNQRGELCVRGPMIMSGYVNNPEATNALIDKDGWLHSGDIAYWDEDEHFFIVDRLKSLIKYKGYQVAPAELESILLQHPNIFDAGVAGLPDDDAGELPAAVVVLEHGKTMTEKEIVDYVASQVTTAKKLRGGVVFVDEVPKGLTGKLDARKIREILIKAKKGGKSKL
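Purified P. pyralis luciferase (10nM final) with 10uM D-luciferin and 10uM ATP (Km levels) in 50mM Tris acetate pH 7.5, 10mM Mg acetate, 0.01% Tween-20, 0.05% BSA; qHTS 6-point titration, ~60 µM downward; luminescence read.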
SMN2 splice up = SMN2 splice variant enhancement | HEK293 SMN2-luciferase splicing reporter, luminescence, 30-36 h | Potency, µM (titrated, usually from 46.1 µM), for the others: top-dose activity change, positive = activation, usual class: activators | hit rate 2.8% among 210,000; note: % of control where 0% means no effect; nearly all actives have a fitted effect of over 55% in size
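qHTS luciferase splicing reporter: luminescence rises when SMN2 exon 7 is included in transfected HEK293 cells. Compound exposure lasted 30-36 h at 37C, with 4.5 mM final sodium butyrate as control, followed by a ONE-Glo read.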
ELG1 genotoxic = inducers of genotoxicity in HEK293T ELG1-luciferase cells; HEK293T ELG1-luciferase reporter, luminescence, 16 h; Potency, µM (series often up to 46 µM), inactives show at the top dose activity change, positive = activation, hits mostly activators; hit rate 1.3% among 330,000; AID 504466; note: % of control where 0% means no effect; nearly all actives have a fitted effect of over 60% in size
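HEK293T cells expressing luciferase-tagged ELG1 were exposed to compound or DMSO vehicle for 16 hr at 37 °C and 5% CO2. Luciferase activity was then measured with ONE-Glo after 30 min at room temperature.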
KinaseGlo FLuc = Kinase-Glo luciferase inhibition (counter-screen). Q27757. Kinase-Glo luciferase, ATP luminescence, 8 min. Potency, µM (highest dose often 38.3 µM), inactives show at the highest dose activity change, negative = inhibition, hits mostly inhibitors. hit rate 0.28% among 200,000. AID 1379; note: % is set by controls: 0 for no effect and ±100 for the full control effect; nearly all actives have a fitted effect of over 60% in size
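Compounds were added to a substrate mix at pH 7.2 (50 mM imidazole, 10 uM ATP, within the enzyme's linear range), followed by Kinase-Glo detection reagent; luminescence was measured after 8 minutes at ambient temperature.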
Rab9 promoter act = activates the Rab9 promoter; Huh7 Rab9 promoter-luciferase reporter, luminescence, 24 h; Potency, µM (titrated, usually from 9.22 µM), inactives show at the top dose activation, negative = inhibition, hits mostly activators; hit rate 2.8% among 320,000; note: % of control where 0% means no effect; nearly all actives have a fitted effect of over 60% in size
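Huh7 cells stably carrying Rab9 promoter–luciferase reporter, plated 1500 cells/well, compound added after 2 h and incubated 24 h at 37 °C; luciferase luminescence then read after 10 min with detection reagent.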
NPC1 prom act = activates the NPC1 promoter; Huh7 NPC1 promoter luciferase reporter, 24 h; Potency, µM (top dose mostly 9.22 µM), for inactives: top-dose activation, actives largely listed as activators; hit rate 2.4% among 320,000; AID 485313; note: % of control where 0% means no effect; nearly all actives have a fitted effect of over 60% in size
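Huh7 cells stably carrying NPC1 promoter–luciferase, plated in Opti-MEM with 10% FBS for 2 h, were exposed to compound in DMSO for 24 h at 37 °C; luciferase reagent was added for 10 min and luminescence read.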
Active calls of the source: *; [ ] = remark or other dose. Hits are enriched below; roughly 7.5% of the tested compounds scored in any of these assays. Calls come from the whole dose curve; as a rule, active = well fitted curve in the direction sought with a large enough effect; inconclusive = small, poorly fitted or top-dose-only effect, or another doubt; inactive = no such curve, though single readings can be large; an effect the other way counts as inactive or inconclusive. Potency is the fitted concentration of half-maximal effect.

`O=c1oc(-c2cccs2)nc2sc3c(c12)CCCC3` gave FLuc counter 2.4µM*, SMN2 splice up inconclusive, ELG1 genotoxic 1%, KinaseGlo FLuc -24%, Rab9 promoter act 4% and NPC1 prom act 15%.
For Cc1c(/C=N/Nc2ccc(C(=O)O)cc2)c2ccccc2n1C the results were FLuc counter 11µM*, ELG1 genotoxic inconclusive, Rab9 promoter act 1.4µM* and NPC1 prom act 2.2µM*.
For Cc1ccc(-c2nnc(Nc3ccc4c(c3)OCO4)c3ccccc23)cc1S(=O)(=O)NCCO the results were FLuc counter 15µM*, SMN2 splice up -16%[1.84 µM], ELG1 genotoxic -1%, KinaseGlo FLuc -2%, Rab9 promoter act 16% and NPC1 prom act 0%.
For CCc1ccc(OCC(=O)NNC(=O)C2CCC2)cc1 the results were FLuc counter -3%, ELG1 genotoxic -7%, Rab9 promoter act 0% and NPC1 prom act -2%.
Screening Cc1[nH]n(C(N)=S)c(=O)c1N=Nc1ccc(S(=O)(=O)N2CCCCCC2)cc1 returned FLuc counter 5.4µM*, SMN2 splice up -20%, ELG1 genotoxic 4%, KinaseGlo FLuc -7%, Rab9 promoter act 3% and NPC1 prom act 7%.
For COc1ccccc1C(=O)Nc1cccc(OCc2cc(=O)n3ccccc3n2)c1 the results were FLuc counter 7.6µM*.
`O=c1cc(-c2ccc(C(F)(F)F)cc2)oc2ccccc12` gave ELG1 genotoxic 0%.
Screening CCc1ccc(Nc2nc(C)cc(C)n2)cc1 returned FLuc counter 12µM*, ELG1 genotoxic inconclusive, Rab9 promoter act 5µM* and NPC1 prom act inconclusive.
For N/C(=N\OC(=O)COc1ccc(Br)cc1Cl)c1ccncc1 the results were FLuc counter 6.7µM*, SMN2 splice up 11µM*, ELG1 genotoxic inconclusive, KinaseGlo FLuc 2%, Rab9 promoter act 3.5µM* and NPC1 prom act 3.5µM*.
O=C(Nc1cccc(Cl)c1)c1csc(-c2ccccc2)n1 was read as FLuc counter inconclusive, SMN2 splice up inconclusive, ELG1 genotoxic 5%, KinaseGlo FLuc 1%, Rab9 promoter act 24% and NPC1 prom act 15%.
`CCOc1ccccc1N1CCN(CC(=O)Nc2ccnn2C2CCCC2)CC1` gave ELG1 genotoxic -1%, Rab9 promoter act -1% and NPC1 prom act -2%.
`CC(=O)Oc1ccc2c(=O)oc(-c3ccccc3C)nc2c1` gave FLuc counter 19µM*, ELG1 genotoxic 0%, Rab9 promoter act 0% and NPC1 prom act -2%.
`Cc1ccc(S(=O)(=O)N2CCC(C(=O)OCc3ccc([N+](=O)[O-])cc3)CC2)cc1` gave FLuc counter -4%, SMN2 splice up 15%, ELG1 genotoxic 0%, KinaseGlo FLuc -2%, Rab9 promoter act -1% and NPC1 prom act 9%.
`Cc1cc(C)cc(C(=O)OCC(=O)NCc2ccco2)c1` gave ELG1 genotoxic -1%.
For O=C(CNC(=O)c1cccs1)N/N=C/c1c(F)cccc1Cl the results were FLuc counter 21µM*, ELG1 genotoxic inconclusive, Rab9 promoter act 16% and NPC1 prom act 13%.
Screening C=CCNC(=S)NNC(=O)c1cc(-c2cccnc2)nc2ccccc12 returned FLuc counter 9.5µM*, ELG1 genotoxic 3%, Rab9 promoter act 6% and NPC1 prom act 0%.
O=C(N/C(=N\O)c1ccccc1)Nc1ccc(Cl)cc1 was read as FLuc counter 17µM*, ELG1 genotoxic inconclusive, KinaseGlo FLuc -2%, Rab9 promoter act -5% and NPC1 prom act 1%.
Cc1nnc(NC(=O)c2ccc3c(c2)OCO3)s1 was read as FLuc counter 13µM*, ELG1 genotoxic inconclusive, KinaseGlo FLuc -13%, Rab9 promoter act 3.5µM* and NPC1 prom act inconclusive.
For Cc1ccc(CNc2ccc(-c3nc(C(C)C)no3)cc2[N+](=O)[O-])cc1 the results were FLuc counter -1%.
CCOc1ccc(CN2C(=O)c3ccccc3Sc3ccc(C(=O)NCc4ccco4)cc32)cc1 was read as FLuc counter 4% and SMN2 splice up -5%.
Screening CC(C)CNC(=O)c1ccccc1SCC(=O)NC12CC3CC(CC(C3)C1)C2 returned FLuc counter -9%, ELG1 genotoxic -2%, Rab9 promoter act -5% and NPC1 prom act 3%.
`CSc1ccccc1OCc1cc(C(=O)NC(C)Cc2cccc(C)n2)no1` (stereo not drawn) gave FLuc counter 19µM*, ELG1 genotoxic -10%, Rab9 promoter act inconclusive and NPC1 prom act inconclusive.
Screening C/C(=N\Nc1ccc(Cl)c(C(=O)O)c1)c1ccccn1 returned FLuc counter -18%, ELG1 genotoxic 10%, Rab9 promoter act 9% and NPC1 prom act 16%.
Cc1ccc(-n2c(C)cc(/C=C3\NC(=O)NC3=O)c2C)c(C)c1 was read as FLuc counter 8.5µM*, SMN2 splice up -9%, ELG1 genotoxic 8%, KinaseGlo FLuc 1%, Rab9 promoter act 2% and NPC1 prom act 1%.
Screening Clc1ccc(-n2ncc3c(NCc4ccc5c(c4)OCO5)ncnc32)cc1 returned FLuc counter inconclusive, SMN2 splice up -14%, ELG1 genotoxic inconclusive, KinaseGlo FLuc 1%, Rab9 promoter act 7% and NPC1 prom act 10%.
CCCOc1ccc(/C=N/NC(=S)Nc2ccccc2[N+](=O)[O-])c(O)c1 was read as FLuc counter 3.4µM*, SMN2 splice up -87%, ELG1 genotoxic inconclusive, KinaseGlo FLuc -11%, Rab9 promoter act -16% and NPC1 prom act 3%.
COc1ccc(-c2cccc(C(=O)Nc3ccc(OC)c(OC)c3)c2)cc1 was read as FLuc counter 11µM*, SMN2 splice up -23%, ELG1 genotoxic 0%, KinaseGlo FLuc 0%, Rab9 promoter act 0% and NPC1 prom act -9%.
For CCCCN1CCN=C1Nc1ccccc1 the results were FLuc counter -1%, ELG1 genotoxic 0%, Rab9 promoter act 1% and NPC1 prom act -2%.
For CC(C)c1nnc(NC(=O)CCC2CCCCC2)s1 the results were FLuc counter -18%, ELG1 genotoxic 12%, Rab9 promoter act inconclusive and NPC1 prom act inconclusive.
`S=C(NCCc1cccc(Cl)c1)NC1CCCCC1` gave FLuc counter 19µM*, ELG1 genotoxic inconclusive, Rab9 promoter act 2.8µM* and NPC1 prom act 3.5µM*.
